# Experimental data as given in a collection of fitness landscapes (doi:10.1126/science.1257360).
# The full ranking holds about 140,000 sequences; the median of “enrichment ratio after two sorts for PhoP signalling” is about 0, and the highest 2% start at about 11. For the sample, the highest values were picked, then their nearest neighbours and some sequences at random.
# B1: PhoQ; a variant is named by its letters at X, in order, P23837 (parent)
# chain: MKKLLRLFFPLSLRVRFLLATAAVVLVLSLAYGMVALIGYSVSFDKTTFRLLRGESNLFYTLAKWENNKLHVELPENIDKQSPTMTLIYDENGQLLWAQRDVPWLMKMIQPDWLKSNGFHEIEADVNDTSLLLSGDHSIQQQLQEVREDDDDAEMTHSVAVNVYPATSRMPKLTIVVVDTIPVELKSSYMVWSWFIYVLSANLLLVIPLLWVAAWWSLRPIEALAKEVRELEEHNRELLNPATTRELTSLVRNLNRLLKSERERYDKYRTTLTDLTHSLKTPLXXLQXXLRSLRSEKMSVSDAEPVMLEQISRISQQIGYYLHRASMRGGTLLSRELHPVAPLLDNLTSALNKVYQRKGVNISLDISPEISFVGEQNDFVEVMGNVLDNACKYCLEFVEISARQTDEHLYIVVEDDGPGIPLSKREVIFDRGQRVDTLRPGQGVGLAVAREITEQYEGKIVAGESMLGGARMEVIFGRQHSAPKDE
# Variants of: B1
# Assay: enrichment ratio after two sorts for PhoP signalling (ratio (wild type AVST 3.29)); higher = more functional
# Details: with PhoP (E. coli)
row,Variant,enrichment ratio
1,CPPL,≤ 0.25
2,LICH,≤ 0.25
3,GFMC,≤ 0.25
4,RVDS,≤ 0.25
5,INFA,≤ 0.25
6,TVQC,4.14
7,FEAI,≤ 0.25
8,LSQY,≤ 0.25
9,NALI,4.49
10,IILI,≤ 0.25
11,KALI,≤ 0.25
12,YALI,13.3
13,KQLI,≤ 0.25
14,GALA,2.12
15,GTLI,15.8
16,SALI,12.2
17,GALI,14.1
18,ITLI,8.76
19,GALS,5.05
20,GYLI,0.357
21,ERQV,≤ 0.25
22,LRKP,≤ 0.25
23,KPPH,≤ 0.25
24,TPRP,≤ 0.25
25,FDPD,≤ 0.25

row,Variant,enrichment ratio
1,PKVE,≤ 0.25
2,RSAQ,≤ 0.25
3,HALI,12.2
4,HFLI,≤ 0.25
5,HALA,≤ 0.25
6,LTLI,0.384
7,CTLI,≤ 0.25
8,TTLI,12.4
9,LMQH,≤ 0.25
10,KFYQ,≤ 0.25
11,CSGS,≤ 0.25
12,WWST,≤ 0.25
13,FRNI,≤ 0.25
14,TVQN,12.1
15,FVQK,≤ 0.25
16,TVEN,≤ 0.25
17,TVQV,12.7
18,TVQK,15.5
19,SPQV,≤ 0.25
20,NVQK,≤ 0.25
21,TVQQ,12.6
22,SPQN,≤ 0.25
23,SPQQ,≤ 0.25
24,PVQQ,≤ 0.25
25,PVQV,≤ 0.25

row,Variant,enrichment ratio
1,DRLY,≤ 0.25
2,RFEM,≤ 0.25
3,RQMN,≤ 0.25
4,HNHV,≤ 0.25
5,THPW,≤ 0.25
6,LWEP,≤ 0.25
7,VYIW,≤ 0.25
8,GCNG,≤ 0.25
9,ANVM,14.9
10,ANDS,≤ 0.25
11,ANDM,≤ 0.25
12,ARGM,≤ 0.25
13,ANGH,11.6
14,ARVM,14.7
15,AHGH,≤ 0.25
16,ANGR,≤ 0.25
17,ANGM,21.9
18,ANGP,≤ 0.25
19,ARVA,≤ 0.25
20,ANGD,≤ 0.25
21,SWFD,≤ 0.25
22,HSAA,≤ 0.25
23,FPVD,≤ 0.25
24,VQYV,≤ 0.25
25,DVLV,≤ 0.25

row,Variant,enrichment ratio
1,PCEH,≤ 0.25
2,WFYE,≤ 0.25
3,LTRP,≤ 0.25
4,YRLF,≤ 0.25
5,ANCK,6.46
6,ANNM,12.9
7,ANPM,≤ 0.25
8,RPWW,≤ 0.25
9,HFCW,≤ 0.25
10,QNYM,≤ 0.25
11,QNGV,22.1
12,QRGV,≤ 0.25
13,QNHV,≤ 0.25
14,QNGD,≤ 0.25
15,QNGM,16
16,EKNQ,≤ 0.25
17,NNYE,≤ 0.25
18,HMKK,≤ 0.25
19,DNAG,≤ 0.25
20,FMVV,≤ 0.25
21,MREV,≤ 0.25
22,HMSI,≤ 0.25
23,QCTL,≤ 0.25
24,YHCQ,≤ 0.25
25,SHCI,6.63

row,Variant,enrichment ratio
1,SHCQ,21.1
2,VHCQ,≤ 0.25
3,SHCA,2.47
4,THCQ,14.3
5,PQRE,≤ 0.25
6,TLYI,0.826
7,RITC,≤ 0.25
8,RFYH,≤ 0.25
9,FWFN,≤ 0.25
10,ERAC,≤ 0.25
11,RIAL,≤ 0.25
12,SPAL,≤ 0.25
13,SAAL,12.8
14,SKNL,≤ 0.25
15,SKRL,≤ 0.25
16,SFAL,≤ 0.25
17,SIAL,15.1
18,SKAL,12.2
19,SQAL,7.54
20,SRAL,≤ 0.25
21,SNAL,12.1
22,KYAL,≤ 0.25
23,ETHL,≤ 0.25
24,VYRH,≤ 0.25
25,PVYN,≤ 0.25

row,Variant,enrichment ratio
1,RLWM,≤ 0.25
2,LPNQ,≤ 0.25
3,YSKE,≤ 0.25
4,NNAF,≤ 0.25
5,TTGS,8.05
6,WDHH,≤ 0.25
7,GVIH,≤ 0.25
8,QAPP,≤ 0.25
9,ITAL,0.733
10,NIAL,1.57
11,QEAL,≤ 0.25
12,SLAL,10.6
13,SSAL,12.2
14,YTAL,≤ 0.25
15,STAL,11.5
16,TIAL,12.9
17,WIAL,≤ 0.25
18,NSAL,≤ 0.25
19,MTAL,5.98
20,TTAL,18.4
21,YSQQ,≤ 0.25
22,PRCN,≤ 0.25
23,RSCH,≤ 0.25
24,DCRN,≤ 0.25
25,MFPC,≤ 0.25

row,Variant,enrichment ratio
1,YLTE,≤ 0.25
2,METL,3.99
3,NVTL,≤ 0.25
4,MATL,7.59
5,TSTL,20.7
6,MMTL,13.2
7,WITL,0.966
8,FVLT,≤ 0.25
9,WYAY,≤ 0.25
10,KNFK,≤ 0.25
11,MYGA,≤ 0.25
12,GWFA,≤ 0.25
13,RSRM,≤ 0.25
14,GCLN,11.5
15,GCLT,6.49
16,KCLN,≤ 0.25
17,GCNL,≤ 0.25
18,GCLA,6.8
19,GCLS,19.3
20,VRSC,≤ 0.25
21,YKWM,≤ 0.25
22,FVSC,≤ 0.25
23,QGSC,12
24,TGSC,20.2
25,NGSC,≤ 0.25

row,Variant,enrichment ratio
1,GGSC,9.93
2,FFSC,≤ 0.25
3,FEYD,≤ 0.25
4,FCVK,≤ 0.25
5,ESKA,≤ 0.25
6,NEVN,≤ 0.25
7,VAFL,3.05
8,WLWC,≤ 0.25
9,QCNL,≤ 0.25
10,QCGD,≤ 0.25
11,GGWL,≤ 0.25
12,QCWL,13.1
13,QCWI,37.7
14,QCDS,≤ 0.25
15,VIGT,≤ 0.25
16,IMSW,≤ 0.25
17,VRWG,≤ 0.25
18,VEWH,13.7
19,VEWI,12.2
20,VELA,≤ 0.25
21,VEWS,2.49
22,VLWH,≤ 0.25
23,VLWG,≤ 0.25
24,VEWG,18.1
25,VRWH,≤ 0.25
